Screening results deposited in PubChem BioAssay by National Center for Advancing Translational Sciences (NCATS).
FMDV inh: antivirals against foot and mouth disease virus. FMDV antiviral cell-based qHTS. Potency, µM (top dose mostly 57.9 µM), inactives show top-dose activity change, negative = inhibition, hits mostly inhibitors. hit rate 1.2% among 410,000; calls by dose curve; tested in HEK293T cells; further: read-out not given here; potency means the concentration at half of the fitted maximal effect; on the % scale 0 is the no-effect control and ±100 the full control effect; nearly all actives have a fitted effect of over 45% in size
HCMV inh: human cytomegalovirus inhibition; HFF cells, HCMV-luciferase reporter, 72 h; hits give low values; activity change, negative = inhibition, % at 57.5 µM; hit rate 4.5% among 410,000; AID 1259415; in the data active means activity change below about -60%; inconclusive means no clear call, values can overlap the other calls; inactive means above about -39%; further: on the % scale 0 is the no-effect control and ±100 the full control effect
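Inhibition of viral replication was scored as loss of reporter luminescence in HFFs infected with HCMV-luciferase (MOI 1 PFU/cell) for 72 h; compounds tested at 2 doses, normalized to buffer and Salinomycin controls.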
SARS PLP yeast: SARS-CoV PLP inhibition in yeast; hit rate 0.19% among 330,000; S. cerevisiae expressing SARS-CoV PLpro, growth rescue; Potency, µM (series often up to 32.9 µM), without a hit: at the highest dose activity, positive = growth rescue, actives largely listed as activators; AID 485353; calls by dose curve; further: potency means the concentration at half of the fitted maximal effect; 0% is about no effect; nearly all actives have a fitted effect of over 55% in size
HCV inh: HCV inhibition; Huh7.5.1 HCVcc-Cre infection, luciferase reporter, 44 h; Potency, µM (series often up to 41.8 µM), inactives show at the highest dose activity change, negative = inhibition, usual class: inhibitors; hit rate 3.4% among 340,000; active means well fitted inhibition curve with a large enough effect; inconclusive means small, poorly fitted or top-dose-only effect, or another doubt; inactive means no such curve, though single readings can be large or run the other way; further: potency means the concentration at half of the fitted maximal effect; on the % scale 0 is the no-effect control and ±100 the full control effect
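Cells (1,000/well) were plated 4 h before compound, then infected with HCVcc-Cre virus (~0.5 moi). After 44 h further culture, infection was read as luciferase luminescence following a 15 min substrate incubation at room temperature.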
LASV entry inh: blocks Lassa virus binding to or entry into cells; Lassa virus pseudotype entry inhibition, cell reporter; Potency, µM (highest dose often 37.9 µM), for the others: at the top dose activity change, negative = inhibition, most hits filed as inhibitors; hit rate 1.2% among 300,000; AID 540256; calls by dose curve; tested in HEK293 cells; further: potency means the concentration at half of the fitted maximal effect; on the % scale 0 is the no-effect control and ±100 the full control effect; nearly all actives have a fitted effect of over 50% in size
Marburg entry inh: blocks Marburg virus binding to or entry into cells; Marburg virus pseudotyped entry inhibition, cell reporter; Potency, µM (highest dose often 37.8 µM), without a hit: top-dose activity change, negative = inhibition, usual class: inhibitors; hit rate 1.8% among 300,000; calls by dose curve; tested in HEK293 cells; further: potency means the concentration at half of the fitted maximal effect; on the % scale 0 is the no-effect control and ±100 the full control effect
* hit, by the source's call; [ ] = remark or other dose. Only some compounds are listed: those with a hit (about 8% of all), similar ones and a draw of the others.

Screening Cc1c(C)c(C)c(S(=O)(=O)NCCC(=O)N2CCN(Cc3ccc(C#N)cc3)CC2)c(C)c1C returned FMDV inh -14%, HCMV inh -27, SARS PLP yeast 8% and HCV inh 13µM*.
O=C(c1ccc(S(=O)(=O)Cc2ccccc2F)c([N+](=O)[O-])c1)N1CCCCCC1 was read as FMDV inh inconclusive, HCMV inh inconclusive, SARS PLP yeast 4%, HCV inh inconclusive, LASV entry inh -9% and Marburg entry inh inconclusive.
O=C(C=C1SCCS1)/C=C/c1ccco1 was read as FMDV inh inconclusive, HCMV inh 64, SARS PLP yeast 6%, HCV inh 29%, LASV entry inh 11µM* and Marburg entry inh inconclusive.
`COC(=S)N/C(=N\S(=O)(=O)c1ccc(Cl)cc1)c1ccccc1` gave FMDV inh 7%, HCMV inh 31, SARS PLP yeast 6% and HCV inh 11%.
Cc1nn(-c2ccccc2)nc1C(=O)Nc1ccccc1C(=O)NCC1CC1 was read as HCMV inh 1.
`CC(C)CCNC(=O)c1csc2c1CCCCC2` gave FMDV inh 40%, HCMV inh 3, SARS PLP yeast 1%, HCV inh 1%, LASV entry inh -1% and Marburg entry inh 19%[46.1 µM].
For Cc1ccccc1-n1c(C)cc(/C=C(\C#N)C(=O)NCC2CCCO2)c1C (stereo unspecified) the results were FMDV inh 36%, HCMV inh inconclusive, SARS PLP yeast 5%, HCV inh -17%, LASV entry inh 15µM* and Marburg entry inh -40%.
`O=C(NC12CC3CC(CC(C3)C1)C2)c1ccc(COc2ccc(Cl)cc2[N+](=O)[O-])o1` gave FMDV inh inconclusive, SARS PLP yeast -8%, HCV inh 8.9µM*, LASV entry inh inconclusive and Marburg entry inh inconclusive.
Screening CC(=O)Nc1cccc(C(=O)N2CCC(n3nccc3NC(=O)CC(C)C)CC2)c1 returned FMDV inh inconclusive, HCMV inh -13, SARS PLP yeast -2%, HCV inh 21%, LASV entry inh -1% and Marburg entry inh 0%.
Screening CC1CN=C(c2cc(Cl)c(N)c(Cl)c2)c2c3ccc(C(F)(F)F)cc3[n+]([O-])n21 (stereo unspecified) returned HCMV inh 40.
For CN(C(=O)COC(=O)Cn1cnc2ccccc21)C1CCCCC1 the results were FMDV inh -25%, HCMV inh -94*, SARS PLP yeast 14%, HCV inh 7%, LASV entry inh 2% and Marburg entry inh -3%.
Cc1nc2c(o1)CCc1ccccc1[C@H]2N1CCN(C)CC1 was read as Marburg entry inh -15%.
Screening COC(=O)C(c1ccccc1)(c1cn(C)c2ccccc12)C(Nc1ccccc1)c1ccc(Br)cc1 (stereo unspecified) returned HCMV inh -19.
Cc1nc(NC(=O)c2cc3c(s2)CCCCC3)sc1C(=O)N(C)C was read as FMDV inh 58%, HCMV inh 1, SARS PLP yeast -1%, HCV inh 11µM*, LASV entry inh -23% and Marburg entry inh 17%.
For Cn1c(=O)c2cc(NC(=S)NCc3ccccc3F)ccc2n1Cc1ccccc1 the results were FMDV inh -18% and HCMV inh -20.
`COc1ccc2c(c1OC)C(=O)OC2N1C(=O)CC[C@H]1C(=O)Nc1ccc(F)cc1F` (stereo partly specified) gave FMDV inh -17%, HCMV inh 18, SARS PLP yeast -6% and HCV inh 0.56µM*.
For O=C(Nc1ccc2c(c1)OCO2)c1noc2c1CCCCC2 the results were FMDV inh -6%, HCMV inh 85, SARS PLP yeast -13%, HCV inh 1%, LASV entry inh inconclusive and Marburg entry inh inconclusive.
For O=C(N[C@H]1CC[C@@]23CCCN2C(=O)CCC[C@H]3[C@H]1Cc1ccccc1)C(c1ccccc1)c1ccccc1 the results were HCMV inh -18.
For CC(=NNC(=S)N1CCC1)c1ccccn1 the results were FMDV inh 11%, HCMV inh -101*, HCV inh 1.3µM*, LASV entry inh inconclusive and Marburg entry inh inconclusive.
COc1cc(C(=O)Nc2cc(OC)c(OC)c(OC)c2)ccc1OCc1c(C)noc1C was read as FMDV inh -21%, HCMV inh 277, SARS PLP yeast -6%, HCV inh 11µM*, LASV entry inh -20% and Marburg entry inh 5%.
